Mito fusion act: mitochondrial division inhibition or fusion activation; S. cerevisiae fusion-defective mutant growth rescue, CellTiterGlo 48 h; Potency, µM (titrated, usually from 46.1 µM), hits mostly activators; 0.23% of 320,000 active; AID 485298; further: nearly all actives have a fitted effect of over 45% in size
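Read-out: ATP-based luminescence (CellTiterGlo, 10 min ambient) reporting growth of fusion-defective ts yeast after 48 hours at 37C on glycerol/ethanol YPEG medium in the presence of compound.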
A-T KAP1 phos: potential ataxia-telangiectasia treatments restoring KAP-1 phosphorylation | F2112 A-T fibroblasts, KAP-1 phosphorylation AlphaLISA; neocarzinostatin DNA damage 30 min before lysis | Potency, µM (titrated, usually from 57.5 µM), actives largely listed as activators | 0.19% of 320,000 active; further: nearly all actives have a fitted effect of over 45% in size
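ATM-like activity read as KAP-1 phosphorylation via AlphaLISA donor/acceptor antibody pairs after lysis and 6 hr at 25C. Cells were ATM-null patient fibroblasts (F2112, hTERT), dosed 60 min, then exposed to the DSB inducer NCS for 30 min.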
SW480 rereplic: inducers of DNA re-replication in SW480 colon cancer cells; SW480 DNA re-replication, Hoechst DNA content imaging, 48 h; Potency, µM (top dose mostly 46.1 µM), usual class: activators; 1.8% of 340,000 active; AID 624297; further: nearly all actives have a fitted effect of over 55% in size
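Quantitative HTS format with DMSO vehicle controls; 48 hr drug incubation at 37 C, then 40 min Hoechst staining and scanning imager measurement at 405 nm excitation.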
a7 integrin act: activators of alpha7 integrin expression for muscular dystrophy. alpha7betagal myoblasts, beta-gal FDG fluorescence, 48 h. Potency, µM (titrated, usually from 38.3 µM), most hits filed as activators. 0.064% of 350,000 active. AID 624291; further: nearly all actives have a fitted effect of over 60% in size
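Alpha7betagal+/- myoblasts (passage 13) were plated 16-24 hr, then exposed to compounds (1:260 dilution of DMSO stock) for 48 hours at 37C. After MPER lysis, β-galactosidase reporter activity was read as FDG fluorescence (ex 480/em 540) after 30 minutes.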
MCF10A rereplic: induces DNA re-replication in MCF 10a normal breast cells; MCF 10A DNA re-replication, Hoechst nuclear intensity, 48 h; Potency, µM (highest dose often 46.1 µM), actives largely listed as activators; 2.9% of 350,000 active; AID 624296; further: nearly all actives have a fitted effect of over 50% in size
Large screens that a line does not name were inactive; ! = a repeat was not active. Only some compounds are listed: those with a hit (about 4.2% of all), similar ones and a draw of the others. The call rests on the fitted dose curve; in most records, active means well fitted activation curve with a large enough effect; inconclusive means small, poorly fitted or top-dose-only effect; inactive means no such curve, though single readings can be large or run the other way.

C/C=C(\C)C(=O)N[C@@H](c1ccccc1)[C@@H](O)C(=O)O[C@H]1C[C@@]2(O)[C@@H](OC(=O)c3ccccc3)C3[C@](C)(C(=O)[C@H](OC(C)=O)C(=C1C)C2(C)C)[C@@H](O)C[C@H]1OC[C@@]31OC(C)=O (stereo partly specified)	SW480 rereplic 1.2µM, MCF10A rereplic 0.29µM
O=C(O)CCCCC1SCC2NC(=O)NC21 (stereo unspecified)	none
O=c1c2cc(N3CCOCC3)ccc2[nH]c(=S)n1Cc1ccc(Cl)cc1	MCF10A rereplic 2.6µM
O=C(CN1C(=O)C(=O)N(C2CCCC2)C1=O)Nc1cc(Cl)ccc1[N+](=O)[O-]	MCF10A rereplic inconclusive (no result: Mito fusion act)
Oc1c(Cl)c(Cl)c(Cl)c(Cl)c1Cl	MCF10A rereplic 8.2µM (no result: Mito fusion act, A-T KAP1 phos, a7 integrin act)
Nc1ccc2c3c(cccc13)CC2	SW480 rereplic 16µM, MCF10A rereplic 16µM
CC(O)C1C=CC=CC(=O)OC2CC3OC4C5OC5(C)CCC4(COC(=O)C4OC4(C)C(O)CO1)C2(C)C31CO1 (stereo unspecified)	SW480 rereplic 0.46µM, MCF10A rereplic 0.15µM (no result: Mito fusion act, A-T KAP1 phos)
CC(=O)[O][Hg][c]1ccccc1	SW480 rereplic inconclusive (no result: Mito fusion act, A-T KAP1 phos, a7 integrin act)
CCN1C(=O)c2ccccc2Sc2ccc(C(=O)N3CCC4(CC3)OCCO4)cc21	none
Cc1ccc(N2CCN(C(=O)c3cn(CC4CCCCC4)nn3)C(C)C2)cc1 (stereo unspecified)	MCF10A rereplic 21µM (no result: Mito fusion act, A-T KAP1 phos)
C[N+]1(C)[C@@H]2CC(OC(=O)[C@@H](CO)c3ccccc3)C[C@@H]1[C@H]1O[C@H]12 (stereo partly specified)	none (no result: Mito fusion act, A-T KAP1 phos, a7 integrin act)
OC[C@@H](O)[C@H]1O[C@@H]2OC(C(Cl)(Cl)Cl)O[C@H]2[C@H]1O (stereo partly specified)	none (no result: Mito fusion act, A-T KAP1 phos, a7 integrin act)
CCN(CC)S(=O)(=O)c1ccc(NN=C(C#N)C#N)cc1	a7 integrin act inconclusive, MCF10A rereplic 10µM (no result: A-T KAP1 phos)
CC(C)CCOP(=O)(c1ccc(N(C)C)cc1)C(O)c1c(Cl)cccc1Cl (stereo unspecified)	MCF10A rereplic inconclusive
C=C1Nc2ccccc2C(=O)N1c1ccccc1C	none (no result: Mito fusion act, A-T KAP1 phos, a7 integrin act)
O=C(CCl)Nc1sccc1C(=O)c1ccccc1	SW480 rereplic inconclusive, MCF10A rereplic inconclusive (no result: Mito fusion act, A-T KAP1 phos)
CCC(CC)c1nnc(NC(=O)CC(C)c2ccccc2)s1 (stereo unspecified)	none
CCC1=Nc2cc(C(=O)N3CCC4(CC3)OCCO4)ccc2Sc2ccc(Br)cc21	Mito fusion act 18µM, SW480 rereplic inconclusive
O=c1[nH]c(O)c(/C=C2\C=Nc3ccc(OCc4ccccc4)cc32)c(=O)[nH]1	SW480 rereplic 21µM, MCF10A rereplic inconclusive
O=[N+]([O-])c1ccc(-c2ccc(C=Nc3cccc4ccccc34)o2)cc1	SW480 rereplic 12µM, MCF10A rereplic 8.2µM
C/C=C(\C)C(=O)N[C@@H](c1ccccc1)[C@@H](O)C(=O)O[C@H]1C[C@@]2(O)[C@@H](OC(=O)c3ccccc3)C3[C@](C)(C(=O)[C@H](O)C(=C1C)C2(C)C)[C@@H](O)C[C@H]1OC[C@@]31OC(C)=O (stereo partly specified)	SW480 rereplic 8.2µM, a7 integrin act inconclusive, MCF10A rereplic inconclusive
CCC1(C2=NCCN2)Cc2ccccc2O1 (stereo unspecified)	SW480 rereplic 12µM!, MCF10A rereplic inconclusive (no result: a7 integrin act)
N#CC(C#N)=NNc1ccc([N+](=O)[O-])cc1	SW480 rereplic inconclusive, MCF10A rereplic 18µM
Cc1[nH]c2ccc(OC(F)(F)F)cc2c1CCNCc1ccc(Cl)cc1	SW480 rereplic 16µM, MCF10A rereplic inconclusive
O=C(CN1CC=C(c2ccccc2)CC1)Nc1cc(Cl)ccc1Cl	MCF10A rereplic 18µM
Cc1ccc(NC(=O)COC(=O)/C=C/c2ccco2)cc1S(=O)(=O)N(C)C	SW480 rereplic inconclusive
CCN(CC)C(=O)c1c(C)[nH]c(=S)c(C#N)c1-c1ccco1	SW480 rereplic inconclusive, MCF10A rereplic inconclusive
O=C(CCn1c(=O)oc2ccccc21)N1CCN(C(c2ccccc2)c2ccccc2)CC1	Mito fusion act inconclusive, MCF10A rereplic inconclusive
OC12ONC(c3ccccn3)C1N1CCC2CC1 (stereo unspecified)	SW480 rereplic 16µM, MCF10A rereplic 7.3µM
O=[N+]([O-])c1ccc(F)c([N+](=O)[O-])c1	none (no result: Mito fusion act, A-T KAP1 phos, a7 integrin act)
Cc1ccc(N/N=C/C=C/c2ccco2)cc1	SW480 rereplic 21µM, MCF10A rereplic 12µM (no result: Mito fusion act, A-T KAP1 phos)
Clc1ccc(CC[C@H](Cn2ccnc2)Sc2c(Cl)cccc2Cl)cc1	none (no result: Mito fusion act, A-T KAP1 phos, a7 integrin act)
Cc1cccc(N=C2c3cc([N+](=O)[O-])ccc3-c3c2cc([N+](=O)[O-])cc3[N+](=O)[O-])c1	SW480 rereplic 18µM, MCF10A rereplic 18µM (no result: Mito fusion act, A-T KAP1 phos)
O=Nc1c(O)c2ccccc2c2ccccc12	SW480 rereplic 1.8µM, MCF10A rereplic 6.5µM (no result: Mito fusion act, A-T KAP1 phos)
CCCC(CCC)C(=O)OC1C[C@H]2CC[C@@H](C1)[N+]2(C)C (stereo partly specified)	MCF10A rereplic inconclusive (no result: a7 integrin act)
Cc1[nH]c2ccc(OC(F)(F)F)cc2c1CCNCc1cccc([N+](=O)[O-])c1	SW480 rereplic inconclusive, MCF10A rereplic inconclusive
CC(=O)OC1C(=O)OCC23CCC4(C)OC4C2OC2CC(OC(=O)C=CC=CC(=O)OCCC1C)C3(C)C21CO1 (stereo unspecified)	SW480 rereplic inconclusive, a7 integrin act inconclusive (no result: Mito fusion act, A-T KAP1 phos)
Cc1cc(C)n(-c2ccc(NN=C(C#N)C#N)cc2)n1	MCF10A rereplic inconclusive
CC(C)(C)NCC1(CO)SC(N)=NC1=O (stereo unspecified)	SW480 rereplic inconclusive, MCF10A rereplic 21µM
O=C(CCl)NN=C(c1ccccc1)c1ccccc1	SW480 rereplic inconclusive, MCF10A rereplic 15µM
CCCC(C)(COC(N)=O)COC(=O)NC1CC1 (stereo unspecified)	none (no result: Mito fusion act, A-T KAP1 phos, a7 integrin act)
CN(CCS(=O)(=O)c1ccc(Cl)cc1)Cc1cccnc1	SW480 rereplic inconclusive, MCF10A rereplic 21µM
Cc1cccn2c(=O)c3c(nc12)N1CCC(Cc2ccccc2)CC1C1(C3)C(=O)N(C)C(=O)N(C)C1=O (stereo unspecified)	Mito fusion act 18µM, MCF10A rereplic inconclusive (no result: A-T KAP1 phos)
